These results are taken from PubChem BioAssay.

Values joined by “and” are separate entries in the source; they are usually repeats but may differ in a detail not shown here. Identical values can stand only once. Active and inactive are the calls of the source. Rule as the data show it, unless noted: active = inhibition above about 80%; inactive = the rest.

Assay [1] in a line: growth inhibition, single agents and combos, HTB85, cell-based, BGB or cisplatin IC20 combos, synergistic combos for chromothripsis tumors (AID 1671453).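 Also: cells exposed for 96 hours before readout; 0% = vehicle DMSO and 100% = high DMSO killing control.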 Particulars: HTB85 osteosarcoma cells, drug combinations, stronger effect = higher value.
The nature of assay [2]: growth inhibition, single agents and combos, CRL2098, cell-based, BGB or cisplatin IC20 combos, synergistic combos for chromothripsis tumors (AID 1671454).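 Also: cells exposed for 96 h before readout; 0% = vehicle DMSO and 100% = killing by high DMSO.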 The following applies: CRL2098 osteosarcoma cells, drug combinations, stronger effect = higher value.
Assay [3] can be described thus: growth inhibition, single agents and combos, HD-MB03, cell-based, BGB or cisplatin IC20 combos, synergistic combos for chromothripsis tumors (AID 1671455; in the data active = inhibition above about 83%;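 also: 0% = vehicle DMSO and 100% = high DMSO as cytotoxic control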). Particulars: HD-MB03 medulloblastoma cells, stronger effect = higher value.
Assay [4] is described as follows: growth inhibition, single agents and combos, UWB1.289, cell-based, BGB or cisplatin combos, synergistic combos for chromothripsis tumors (AID 1671456).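 Also: cells exposed to compound for four days; 0% = vehicle DMSO and 100% = killing by high DMSO.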 Particulars: UWB1.289 ovarian carcinoma cells, stronger effect = higher value.
Assay [5] can be described thus: growth inhibition, single agents and combos, LFS_MB_2R, cell-based, cisplatin combos, synergistic combos for chromothripsis tumors (AID 1671457).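 Also: cells exposed to compound for four days before readout.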 Particulars: LFS_MB_2R medulloblastoma cells, stronger effect = higher value.
Assay [6] can be described thus: growth inhibition, MDA-MB-436, cell-based, BGB or cisplatin combos, synergistic combos for chromothripsis tumors (AID 1671458; call rule not given here;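 also: cells exposed for 96 hours; 0% = vehicle DMSO and 100% = killing by high DMSO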). Particulars: MDA-MB-436 breast carcinoma growth inhibition, drug combinations, stronger effect = higher value.
A short description of assay [7]: UWB1.289_BRCA1 ovarian cancer growth, cell-based, BGB or cisplatin combinations (AID 1671459). The following applies: UWB1.289 BRCA1 ovarian carcinoma, drug combinations, stronger effect = higher value.
The nature of assay [8]: drug combination toxicity in non-malignant astrocytes – cell-based, BGB or cisplatin IC20 combos, cytotoxicity control for chromothriptic childhood tumor combination screen (AID 1671460).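 Also: cells exposed to compounds for 96 hours before viability readout; 0% = vehicle and 100% = killing control.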 Particulars: Human astrocytes, viability inhibition, drug combinations, at 0.5 µM, stronger effect = higher value.
A short description of assay [9]: BT084 cell growth, single and combined drugs, ICGC_MB145, cisplatin and BGB IC40 combos (AID 1671461).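 Also: cells exposed to drugs for 96 hours; 0% = vehicle DMSO and 100% = high DMSO full killing control.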 Particulars: BT084 medulloblastoma cells, drug combinations, stronger effect = higher value.
The nature of assay [10]: RCMB18 cell growth, single agent and combined, cisplatin and BGB IC40 combos (AID 1671462).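 Also: cells exposed to compound for four days.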 Particulars: RCMB18 medulloblastoma cells, stronger effect = higher value.
Assay [11] is described as follows: CRL1545 cell growth, single agent and combined, cisplatin and BGB IC20 combos (AID 1671464).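 Also: cells exposed to compound for 96 hours before readout; 0% = vehicle DMSO and 100% = high DMSO killing control.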 The following applies: CRL1545 osteosarcoma cells, stronger effect = higher value.
In assay [12] the target is NAD(+) hydrolase SARM1 (Homo sapiens) (UniProt Q6SZW1). The experiment in a line: blocking NAD cleavage by SARM1 SAM-TIR – cell lysate, NAD-Glo luminescence (AID 1508614;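 active = compound whose remaining NAD level is above about 45 nM, limit read from the data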;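 also: higher remaining NAD means stronger inhibition of SARM1 NADase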). The following applies: SAM-TIR HEK293T lysate NADase, at 1 µM, stronger effect = higher value.
A short description of assay [13]: galactose survival enhancers in mitochondrial complex I cybrids – cell-based, galactose medium, ATP luminescence, primary screen (AID 1645843;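 active = z-score of at least 1.8 in each of two replicates, scored against plate mean and spread of sample wells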;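 also: positive z means more ATP and so rescue of galactose-driven cybrid death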). The following applies: complex I mutant cybrid cells, 72 h, stronger effect = higher value.
For assay [14], the target named is Mitogen-activated protein kinase 7 (Homo sapiens) (UniProt Q13164). In words: Gal4-ERK5 driven luciferase induction – cell-based, HTS, primary screen (AID 1508626;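 active = luciferase signal above three times the same-plate solvent-only control wells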;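 also: luciferase driven by Gal4-ERK5 fusion binding five Gal4 sites before minimal TATA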). Particulars: HeLa Gal4-ERK5 transactivation, 18 h, at 5 µM, stronger effect = higher value.
Where [15] appears, read: measured here: combination with cisplatin, at 0.5 µM.

NAD(+) hydrolase SARM1 (Homo sapiens), sequence (Q6SZW1 whole entry, looked up): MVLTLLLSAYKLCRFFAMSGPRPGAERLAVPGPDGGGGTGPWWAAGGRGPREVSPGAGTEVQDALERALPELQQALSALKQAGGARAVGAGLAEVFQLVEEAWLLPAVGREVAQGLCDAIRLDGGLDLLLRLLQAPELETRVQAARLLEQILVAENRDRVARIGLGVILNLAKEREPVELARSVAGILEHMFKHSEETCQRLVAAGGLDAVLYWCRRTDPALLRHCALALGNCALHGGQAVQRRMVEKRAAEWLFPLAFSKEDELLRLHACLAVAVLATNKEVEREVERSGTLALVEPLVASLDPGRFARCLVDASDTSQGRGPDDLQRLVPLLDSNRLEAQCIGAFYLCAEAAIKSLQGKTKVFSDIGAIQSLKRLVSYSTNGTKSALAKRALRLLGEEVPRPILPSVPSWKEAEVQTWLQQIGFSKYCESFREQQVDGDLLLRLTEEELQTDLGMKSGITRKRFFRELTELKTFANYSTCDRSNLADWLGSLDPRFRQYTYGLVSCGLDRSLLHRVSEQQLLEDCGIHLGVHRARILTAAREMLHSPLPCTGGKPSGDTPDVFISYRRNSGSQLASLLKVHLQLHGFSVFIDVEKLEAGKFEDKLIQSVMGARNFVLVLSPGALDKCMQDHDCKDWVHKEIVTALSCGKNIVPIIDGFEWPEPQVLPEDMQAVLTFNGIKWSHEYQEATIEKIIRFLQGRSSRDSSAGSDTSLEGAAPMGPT
Mitogen-activated protein kinase 7 (Homo sapiens), sequence (Q13164 whole entry, looked up, the tested form may be a part): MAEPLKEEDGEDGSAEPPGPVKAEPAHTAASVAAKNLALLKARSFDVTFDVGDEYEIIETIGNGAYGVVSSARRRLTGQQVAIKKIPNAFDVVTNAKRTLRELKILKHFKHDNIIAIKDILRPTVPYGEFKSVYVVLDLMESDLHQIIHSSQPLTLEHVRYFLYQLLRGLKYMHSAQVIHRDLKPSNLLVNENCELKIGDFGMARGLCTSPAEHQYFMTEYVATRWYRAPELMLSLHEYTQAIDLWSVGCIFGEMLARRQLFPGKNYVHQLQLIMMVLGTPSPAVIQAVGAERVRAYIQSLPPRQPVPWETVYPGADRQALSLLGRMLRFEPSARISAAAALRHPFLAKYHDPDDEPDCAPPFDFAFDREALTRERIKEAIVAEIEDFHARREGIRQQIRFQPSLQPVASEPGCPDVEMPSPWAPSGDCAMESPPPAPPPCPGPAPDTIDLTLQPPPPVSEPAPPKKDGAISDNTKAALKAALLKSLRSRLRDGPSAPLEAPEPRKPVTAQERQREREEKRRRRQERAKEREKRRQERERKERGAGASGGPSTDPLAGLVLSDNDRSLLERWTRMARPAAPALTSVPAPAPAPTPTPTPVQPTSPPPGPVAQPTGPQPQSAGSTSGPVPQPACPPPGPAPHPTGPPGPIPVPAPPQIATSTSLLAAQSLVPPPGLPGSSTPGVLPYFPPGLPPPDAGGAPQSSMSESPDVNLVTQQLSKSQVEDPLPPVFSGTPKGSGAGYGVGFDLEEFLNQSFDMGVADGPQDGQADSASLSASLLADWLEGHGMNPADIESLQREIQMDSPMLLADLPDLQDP

With `O=NN(CCCl)C(=O)NC1CCCCC1`, the inhibition (in general, the change of the read-out against control, counted positive when it falls) was -45.5% and 7.57% in [1] (measured here: with cisplatin IC20, at 5 µM); -16.4% and -4.13% in assay [1] (single agent, at 5 µM); -30.9% (inactive) and -17.1% (inactive) in assay [2] (at 0.5 µM); -24.6% and 7.17% in assay [2] (measured here: combination with BGB at IC20, at 0.5 µM); -72.6% and -17.3% in [2] (measured here: combination with cisplatin at IC20, at 0.5 µM); -11.2% (inactive) and -8.17% (inactive) in [3] (at 0.5 µM). For the same molecule, the inhibition in assay [3] (measured here: combo with BGB at IC20, at 0.5 µM) was -11.5% and -2.92%; in assay [3] (measured here: combo with cisplatin at IC20, at 0.5 µM) it was -6.91% and -12.4%; in assay [4] (at 0.5 µM) it was -3.74% (inactive) and -1.89% (inactive); in assay [4] (measured here: inhibition with BGB combination, at 0.05 µM) it was -37.8% and -16.5%; in assay [4] (measured here: inhibition with cisplatin combination, at 0.05 µM), -17.9% and -15%; in assay [5] (at 0.5 µM), -23.1% (inactive) and -22.9% (inactive). For the same molecule, the inhibition in assay [5] (setting [15]) was -21.1% and -18.8%; in assay [5] (measured here: combination with cisplatin, at 5 µM), -70.5% and -18.7%; in [6] (at 0.5 µM), -40.6% (inactive) and -11.5% (inactive); in assay [6] (measured here: BGB combination, at 0.5 µM), -36.9% and -5.88%; in [6] (measured here: BGB combination, at 5 µM) it was -35% and -10.4%; in [6] (measured here: cisplatin combination, at 0.5 µM) it was -61.4% and -18.5%. Also, the inhibition in [6] (measured here: cisplatin combination, at 5 µM) was -41.1% and -14.2%; in assay [7] (BGB combination, concentration series, at 5 µM) it was -29.6% and 11.3%; in assay [7] (at 0.5 µM), -16.2% (inactive) and 2.2% (inactive); in assay [7] (cisplatin combination, concentration series, at 5 µM), 3.2% and 10.4%; in [8], -9.22% (inactive) and 7.1% (inactive); in [8] (measured here: combo with BGB IC20), -20% and 5.8%. The inhibition in assay [8] (measured here: combo with cisplatin IC20) is -3.02% and 3.4%; in assay [9] (at 0.5 µM), -34.8% (inactive) and -13.6% (inactive); in [9] (cisplatin combination, at 0.5 µM), -11.4% and -21.6%; in [9] (cisplatin combination, at 5 µM), 1.31% and -15.5%; in assay [9] (measured here: BGB IC40 combination 0.05 uM, at 0.05 µM), -11% and -18.6%; in assay [9] (single agent, at 5 µM) it was -27.6% and -16%. The inhibition in assay [10] (at 0.5 µM) was -19.6% (inactive) and -7.56% (inactive); in [10] (cisplatin combo, at 5 µM) it was -8.32% and -2.07%; in assay [10] (measured here: BGB IC40 combination, at 0.05 µM), 3.33% and -8.31%; in assay [10] (setting [15]) it was -12.9% and 7.07%; in assay [10] (single agent, at 5 µM), -26.9% and -32.7%; in assay [11] (at 0.5 µM), -41.9% (inactive) and 12.8% (inactive). Further, the inhibition in assay [11] (measured here: with BGB IC20 combination, at 0.5 µM) was -11.7% and 21.6%; in [11] (measured here: with cisplatin IC20 combination, at 0.5 µM) it was -60.6% and 8.43%; in [11] (single agent, at 0.05 µM), -56.9% and 27.3%; in assay [11] (single agent, at 5 µM) it was -2.19% and 10%.

With `CCOC(=O)OC(C)OC1=C(C(=O)Nc2ccccn2)N(C)S(=O)(=O)c2ccccc21` (stereo unspecified), in assay [12], the remaining NAD is 10 nM (inactive). For the same molecule, the z-score in assay [13] was 0.855 (inactive) and 0.87 (inactive).

For `O=C1c2ccccc2C(=O)c2c1ccc(O)c2O`, the luciferase signal in [14] is 36 AU (inactive).

For `CC[C@@]1(O)C(=O)OCc2c1cc1n(c2=O)Cc2cc3c(CN(C)C)c(O)ccc3nc2-1`, the remaining NAD in [12] was 10 nM (inactive). For the same molecule, in [13], the z-score is -1.13 (inactive) and -1.87 (inactive) and -2.38 (inactive).

As for `O=C(O)[C@@H](O)[C@H](O)[C@H](O)[C@@H](O)C(=O)O`, the luciferase signal in [14] was 52 AU (inactive).
